Screen size: about 5,500 compounds; about 2,000 (36%) were called active. Another 18% or so got no clear call; they are omitted. Rule as the data show it: active = normalized growth mostly below about 0.91 (no sharp cut-off); inconclusive = no clear call, values can overlap the other calls; inactive = mostly above about 0.92. The list shows a part of the results.
Test: chemical genetic growth profiling, strain panel (AID 1159580);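 also: tested at 20 µM; growth read once vehicle control cultures reached saturation at 30 °C; 1 = growth at the plate median or of vehicle wells; lower values mean less growth of the strain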
Conditions: growth OD

Measured: normalized growth

COc1cc(/C=C/C(=O)O)cc(OC)c1OC
inactive: S. cerevisiae deletion strains, locus YJR043C, strain POL32, stronger effect = lower value 0.999 | S. cerevisiae deletion strains, locus YJR066W, strain TOR1, stronger effect = lower value 1.02 | S. cerevisiae deletion strains, locus YKL009W, strain mrt4, stronger effect = lower value 1.03 | S. cerevisiae deletion strains, locus YKL068W, stronger effect = lower value 1.02 | S. cerevisiae deletion strains, locus YKL085W, strain MDH1 (second series), stronger effect = lower value 1.01 | S. cerevisiae deletion strains, locus YKL085W, strain MDH1, stronger effect = lower value 1.01 | S. cerevisiae deletion strains, locus YKL160W, strain elf1, stronger effect = lower value 0.985 | S. cerevisiae deletion strains, locus YKR001C, strain vps1, stronger effect = lower value 1 | S. cerevisiae deletion strains, locus YKR026C, strain gcn3, stronger effect = lower value 0.985 | S. cerevisiae deletion strains, locus YKR091W, strain srl3, stronger effect = lower value 0.98 | S. cerevisiae deletion strains, locus YLL001W, strain dnm1, stronger effect = lower value 0.969 | S. cerevisiae deletion strains, locus YLL026W, stronger effect = lower value 0.995 | S. cerevisiae deletion strains, locus YLL041C, strain sdh2, stronger effect = lower value 0.999 | S. cerevisiae deletion strains, locus YLR027C, strain aat2, stronger effect = lower value 0.998 | S. cerevisiae deletion strains, locus YLR039C, strain RIC1, stronger effect = lower value 1.04 | S. cerevisiae deletion strains, locus YLR058C, strain SHM2, stronger effect = lower value 1.02 | S. cerevisiae deletion strains, locus YLR102C, strain apc9, stronger effect = lower value 1.02 | S. cerevisiae deletion strains, locus YLR113W, strain HOG1, stronger effect = lower value 1.03 | S. cerevisiae deletion strains, locus YLR221C, strain rsa3, stronger effect = lower value 1 | S. cerevisiae deletion strains, locus YLR258W, strain gsy2, stronger effect = lower value 0.993 | S. cerevisiae deletion strains, locus YLR262C, strain YPT6 (second series), stronger effect = lower value 0.994 | S. cerevisiae deletion strains, locus YLR262C, strain YPT6, stronger effect = lower value 1.01 | S. cerevisiae deletion strains, locus YLR268W, strain sec22, stronger effect = lower value 1.02 | S. cerevisiae deletion strains, locus YLR320W, strain mms22, stronger effect = lower value 0.995 | S. cerevisiae deletion strains, locus YLR330W, strain CHS5, stronger effect = lower value 1.01 | S. cerevisiae deletion strains, locus YLR342W, strain FKS1 (second series), stronger effect = lower value 0.999 | S. cerevisiae deletion strains, locus YLR342W, strain FKS1, stronger effect = lower value 0.986 | S. cerevisiae deletion strains, locus YLR357W, strain rsc2, stronger effect = lower value 0.993 | S. cerevisiae deletion strains, locus YLR370C, strain arc18, stronger effect = lower value 0.992 | S. cerevisiae deletion strains, locus YLR371W, strain rom2, stronger effect = lower value 1.06 | S. cerevisiae deletion strains, locus YLR384C, strain iki3, stronger effect = lower value 0.986 | S. cerevisiae deletion strains, locus YLR418C, strain cdc73, stronger effect = lower value 0.975 | S. cerevisiae deletion strains, locus YML016C, strain PPZ1, stronger effect = lower value 1.01 | S. cerevisiae deletion strains, locus YML032C, strain rad52, stronger effect = lower value 1.03 | S. cerevisiae deletion strains, locus YML120C, strain ndi1, stronger effect = lower value 1 | S. cerevisiae deletion strains, locus YML124C, strain tub3, stronger effect = lower value 1.02 | S. cerevisiae deletion strains, locus YMR058W, strain fet3, stronger effect = lower value 0.997 | S. cerevisiae deletion strains, locus YMR078C, strain ctf18, stronger effect = lower value 1.05 | S. cerevisiae deletion strains, locus YMR125W, strain sto1, stronger effect = lower value 0.965 | S. cerevisiae deletion strains, locus YMR129W, stronger effect = lower value 0.996 | S. cerevisiae deletion strains, locus YMR205C, strain PFK2, stronger effect = lower value 0.984 | S. cerevisiae deletion strains, locus YMR223W, strain ubp8, stronger effect = lower value 1.04 | S. cerevisiae deletion strains, locus YMR231W, strain pep5, stronger effect = lower value 0.981 | S. cerevisiae deletion strains, locus YMR263W, strain SAP30, stronger effect = lower value 1.01 | S. cerevisiae deletion strains, locus YMR307W, strain GAS1, stronger effect = lower value 1.04 | S. cerevisiae deletion strains, locus YNL067W, strain RPL9B, stronger effect = lower value 1.01 | S. cerevisiae deletion strains, locus YNL071W, strain lat1, stronger effect = lower value 0.991 | S. cerevisiae deletion strains, locus YNL183C, strain NPR1, stronger effect = lower value 1.03 | S. cerevisiae deletion strains, locus YNL209W, strain ssb2, stronger effect = lower value 0.996 | S. cerevisiae deletion strains, locus YNL233W, strain BNI4, stronger effect = lower value 0.999 | S. cerevisiae deletion strains, locus YNL248C, strain rpa49, stronger effect = lower value 1 | S. cerevisiae deletion strains, locus YNL250W, strain rad50, stronger effect = lower value 1.02 | S. cerevisiae deletion strains, locus YNL271C, strain bni1, stronger effect = lower value 1.02 | S. cerevisiae deletion strains, locus YNL298W, strain CLA4, stronger effect = lower value 1.03 | S. cerevisiae deletion strains, locus YNL307C, strain MCK1, stronger effect = lower value 1.02 | S. cerevisiae deletion strains, locus YNL322C, strain KRE1 (second series), stronger effect = lower value 0.99 | S. cerevisiae deletion strains, locus YNL322C, strain KRE1, stronger effect = lower value 1.01 | S. cerevisiae deletion strains, locus YNR049C, strain mso1, stronger effect = lower value 0.988 | S. cerevisiae deletion strains, locus YNR052C, strain pop2, stronger effect = lower value 1.01 | S. cerevisiae deletion strains, locus YOL006C, strain TOP1, stronger effect = lower value 1.04 | S. cerevisiae deletion strains, locus YOL012C, strain htz1 1.26 | S. cerevisiae deletion strains, locus YOL147C, strain pex11, stronger effect = lower value 1.02 | S. cerevisiae deletion strains, locus YOR001W, strain rrp6, stronger effect = lower value 1.03 | S. cerevisiae deletion strains, locus YOR061W, strain CKA2, stronger effect = lower value 1.02 | S. cerevisiae deletion strains, locus YOR069W, strain VPS5, stronger effect = lower value 1.01 | S. cerevisiae deletion strains, locus YOR070C, strain gyp1, stronger effect = lower value 0.991 | S. cerevisiae deletion strains, locus YOR080W, strain dia2, stronger effect = lower value 0.983 | S. cerevisiae deletion strains, locus YOR083W, strain WHI5, stronger effect = lower value 0.972 | S. cerevisiae deletion strains, locus YOR106W, strain vam3, stronger effect = lower value 0.961 | S. cerevisiae deletion strains, locus YOR136W, strain idh2, stronger effect = lower value 1.01 | S. cerevisiae deletion strains, locus YOR144C, strain elg1, stronger effect = lower value 1.01 | S. cerevisiae deletion strains, locus YOR184W, strain ser1, stronger effect = lower value 1.04 | S. cerevisiae deletion strains, locus YOR231W, strain MKK1, stronger effect = lower value 1.06 | S. cerevisiae deletion strains, locus YOR265W, strain rbl2, stronger effect = lower value 0.983 | S. cerevisiae deletion strains, locus YOR270C, strain vph1, stronger effect = lower value 0.998 | S. cerevisiae deletion strains, locus YOR290C, strain snf2, stronger effect = lower value 0.954 | S. cerevisiae deletion strains, locus YOR316C, strain cot1, stronger effect = lower value 1.02 | S. cerevisiae deletion strains, locus YPL051W, strain arl3, stronger effect = lower value 1 | S. cerevisiae deletion strains, locus YPL078C, strain atp4, stronger effect = lower value 0.987 | S. cerevisiae deletion strains, locus YPL106C, strain sse1, stronger effect = lower value 0.972 | S. cerevisiae deletion strains, locus YPL240C, strain hsp82, stronger effect = lower value 0.989 | S. cerevisiae deletion strains, locus YPL256C, strain CLN2, stronger effect = lower value 0.999 | S. cerevisiae deletion strains, locus YPR119W, strain clb2, stronger effect = lower value 1.03 | S. cerevisiae deletion strains, locus YPR141C, strain kar3, stronger effect = lower value 1.03 | S. cerevisiae deletion strains, locus YPR163C, strain tif3, stronger effect = lower value 1.03 | S. cerevisiae deletion strains, locus YPR167C, strain met16, stronger effect = lower value 1.02 | S. cerevisiae deletion strains, strain wtn01, stronger effect = lower value 1.01 | S. cerevisiae strains, strain wild type, stronger effect = lower value 1.01
